# PLK1 PBD block – PLK1 (human) polo-box domain binding inhibition; P53350; Plk1 PBD binding of FITC phosphopeptide, fluorescence polarization; Potency, µM, without a hit: max response, negative = inhibition, most hits filed as inhibitors; actives 2.8% (n = 360,000); AID 720504; also: series mostly up to about 57 µM; % is scaled to controls: 0 for no effect and ±100 for the full control effect; nearly all actives have a fitted effect of over 65% in size
# Target sequence (P53350 whole entry, looked up, the tested form may be a part): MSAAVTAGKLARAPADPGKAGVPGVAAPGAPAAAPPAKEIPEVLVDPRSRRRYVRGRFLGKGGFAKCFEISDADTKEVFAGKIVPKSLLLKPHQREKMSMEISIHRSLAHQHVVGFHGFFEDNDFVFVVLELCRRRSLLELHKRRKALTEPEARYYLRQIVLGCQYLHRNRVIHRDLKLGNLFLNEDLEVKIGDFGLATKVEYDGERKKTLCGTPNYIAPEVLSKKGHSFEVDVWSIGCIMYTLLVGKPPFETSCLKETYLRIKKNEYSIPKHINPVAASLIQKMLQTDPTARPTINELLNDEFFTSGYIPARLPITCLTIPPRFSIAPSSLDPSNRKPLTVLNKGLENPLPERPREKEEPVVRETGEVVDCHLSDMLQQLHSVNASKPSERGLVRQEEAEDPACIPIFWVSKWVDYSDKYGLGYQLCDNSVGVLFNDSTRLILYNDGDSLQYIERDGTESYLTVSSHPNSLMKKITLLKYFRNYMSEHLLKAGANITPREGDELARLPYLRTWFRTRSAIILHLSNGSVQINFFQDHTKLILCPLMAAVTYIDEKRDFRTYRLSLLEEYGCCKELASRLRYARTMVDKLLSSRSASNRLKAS
# Tb PFK block – T. brucei PFK enzyme inhibition. O15648. actives 0.17% (n = 330,000). Potency, µM (doses to about 57.5 µM), for the others: top-dose activity, negative = inhibition, hits mostly inhibitors. AID 485367. T. brucei PFK, ADP-Glo luminescence;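 also: 0% = uninhibited 1x PFK enzyme wells and -100% = no-enzyme wells; nearly all actives have a fitted effect of over 60% in size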
#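 1.25 nM PFK with 0.5 mM F6P and 0.1 mM ATP in 0.1 M TEA pH 8.0, 5 mM MgCl2, incubated 45 min at room temperature; ADP measured by ADP-Glo luminescence; compounds titrated up to 57 uM.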
# BRCA1 expr act – increases BRCA1 expression. actives 1.1% (n = 380,000). MCF7-BRCA1-FFLuc reporter, luminescence, 48 h; response scale: scaled: vehicle 0%, 10 µM genistein 100%. Potency, µM (highest dose often 46.1 µM), for inactives: at the top dose activation, actives largely listed as activators; also: nearly all actives have a fitted effect of over 80% in size
#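 Reporter cells (MCF7, BRCA1 promoter-firefly luciferase) received library compounds across a concentration series for 48 h. End-point luminescence was measured and concentration-effect curves derived after normalization.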
# VDR inh – inhibitors of human vitamin D receptor. VDR-SRC2-3 peptide fluorescence polarization, 2 h. actives 0.93% (n = 400,000). P11473. Potency, µM, for the others: max response, negative = inhibition, actives largely listed as inhibitors; also: % is scaled to controls: 0 for no effect and ±100 for the full control effect
#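 Compounds are added to VDR with labelled SRC2-3 coactivator peptide and held 2 h at room temperature. Inhibition of the VDR–peptide interaction is then read as a change in fluorescence polarization.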
# * hit, by the source's call; ? = inconclusive; · = no result given; ! = not active in a repeat. Shown are actives, neighbours in structure and some others; about 3.9% of the full set was active somewhere. Calls follow the shape of the dose curve; as a rule, active = well fitted curve in the direction sought with a large enough effect; inconclusive = small, poorly fitted or top-dose-only effect, or another doubt; inactive = no such curve, though single readings can be large; an effect the other way counts as inactive or inconclusive. Potency is read from the fitted curve at half-maximal effect.
SMILES,PLK1 PBD block,Tb PFK block,BRCA1 expr act,VDR inh
COc1ccccc1OCC(=O)N1CCCC(Nc2ccc(C)c(C)c2)C1 (centres undefined),-14%,1%,-2%,-16%
Fc1ccc2cc(-c3ccsc3)ncc2c1,-18%,2%,-26%,-3%
Fc1ccc(C2=CC(c3ccc(Br)o3)n3ncnc3N2)cc1 (centres undefined),11µM*,-1%,-62%,?
COC(=O)Nc1ccc(OCc2ccccc2)cc1,-8%,-7%,13µM*,15%
Cc1ccc(NC(=O)c2c(C)nn(-c3ccccc3)c2Cl)cc1,27µM*,5%,38%,-6%
O=C(Nc1cccc2cccnc12)c1c(Cl)cc(Cl)cc1Cl,·,·,-13%,3%
CCOC(=O)N/N=C\c1ccc(OC(=O)c2ccco2)cc1,?,-1%,69%,-7%
COCCN=c1scc(-c2ccco2)n1/N=C/c1ccc(O)c(O)c1O,6.7µM*,-16%,20%,-6%
CCCCNC(=O)C1C(c2ccc(OC)cc2)=Nc2ccccc2N1C(=O)c1ccncc1 (centres undefined),-6%,·,·,·
COc1cccc(/C=C2\CCC(C3CCCC3)C2=O)c1 (centres undefined),-13%,-1%,72%,-1%
Cc1ccc(COc2ccc3c(c2)OCO3)cc1,3%,0%,?,-4%
CCOC(=O)N1CCN(C(=O)CCSc2ccc(C)cc2)CC1,3.4µM*,15%,48%,-19%
CC(C)C[C@H](N)c1nnc(S(=O)(=O)Cc2cccc(F)c2)o1,?,-2%,-18%,18µM*
Cc1ccc2oc(=O)c(/C=C(\O)c3ccccc3)nc2c1,-16%,-2%,7.1µM*,-2%
O=C(c1csnn1)N1CCC[C@@]2(CCN(c3ccncc3)C2)C1,·,·,·,71µM*
COc1c2c(nc3ccccc13)O[C@H]([C@@](C)(O)CO)C2,·,·,·,4%
COc1ccccc1C(=O)O/N=C(\N)c1ccc(Cl)cc1,-7%,-4%,-41%,-7%
S=C(Nc1ccc(Cl)cc1)Nc1ccc2cn[nH]c2c1,-14%,1%,58%,-8%
COc1ccc2cc(CCNC(=O)c3cc4ccccc4o3)c(=O)[nH]c2c1,5%,-1%,-14%,-8%
Cc1ccc(C(=O)Oc2ccc(Br)cc2C(=S)N2CCOCC2)cc1,?,-6%,0%,-24%
Cc1cc(=O)[nH]c2nnc(-c3ccc(Br)cc3)n12,-15%,2%,4µM*,-4%
O=C1c2ccccc2C(=O)N1C/C=C/CN1C(=O)c2ccccc2C1=O,·,-3%,·,·
COc1ccc(NS(=O)(=O)c2cc(NC(=O)C3CC3)ccc2N2CCCCC2)cc1,-10%,7%,-10%,-8%
COc1ccc(/C(N)=N/OC(=O)CCCN2C(=O)c3ccccc3C2=O)cc1OC,24µM*,-6%,2%,?
COCCCNC(=O)c1cc(OC)c(OC)c(OC)c1,30µM*,-1%,0%,-13%
SMILES,PLK1 PBD block,Tb PFK block,BRCA1 expr act,VDR inh
Cc1ccc(Cl)cc1N(C)C(=O)c1noc2c1CCCCC2,·,·,·,2%
O=C(O)c1ccccc1C(=O)Nc1ccccc1,0%,1%,1%,17%
O=C(COc1ccc(F)cc1Br)NCc1ccccn1,-8%,·,?,6%
CCCc1cc(C(=O)Nc2sc3c(c2C#N)CCC3)no1,19µM*,-5%,-2%,71µM*
CCc1cc(C(=O)NNC(=S)Nc2cc(C)ccc2C)cs1,-16%,0%,-1%,-2%
CC(=O)Nc1ccc(SC[C@H](CC(C)C)N2CCN(CC(C)C)CCC2=O)cc1,27µM*,-1%,-10%,-23%
CC(=O)Nc1c(C)nn(-c2ccccc2)c1N1CCC(C(=O)NCc2ccc(Cl)cc2)CC1,·,·,·,-1%
C=CCOc1c(OC)cc(/C=N/Nc2cccc(C(=O)O)c2)c(Br)c1Br,30µM*,-1%,?,?
COc1cc2c(ccc3cc(OC)c(OC)c(O)c32)cc1O,?,?,-42%,6%
COC(=O)C1(C(=O)OC)CC2=C[C@H](CC2=O)Cc2ccccc2[C@@H]1C[N+](=O)[O-],·,·,·,50µM*!
C=CC[C@H]1C=C[C@@H](C(C(=O)OC)C(=O)OC)CN1C(C)=O,24µM*,·,3%,?
COc1ccc2nccc(/C=C/c3ccc(N(C)C)cc3)c2c1,·,·,-27%,·
CC(=O)N(c1nnc(-c2ccc(C)cc2)s1)C1CCCC1,1%,0%,11µM*,-22%
CSc1ccc(/C=N/n2c(COc3ccccc3)n[nH]c2=S)cc1,34µM*,3%,14%,2%
Cc1nc2ncnn2c(C)c1CCC(=O)NCCc1ccccc1,24µM*,-3%,63%,-12%
Cn1ncnc1SCc1cn2cccnc2n1,-16%,1%,19%,3%
CCOC(=O)c1nc(Nc2cccc(C)c2)c2ccccc2n1,21µM*,7%,-1%,-26%
CN(C)c1ccc(C(=O)C(=O)N2CCN(c3ccccc3)CC2)cc1,-3%,·,·,·
COCCn1c(CNC(=O)c2cccc(C)c2)nc2cccnc21,·,·,·,12%
COc1cc(C(C)=O)ccc1OC(=O)c1cc2cccc(OC)c2oc1=O,?,-1%,0%,-26%
Cc1ccc(CNC(=O)C2CCC(=O)N(CCc3cccc(F)c3)C2)cc1 (centres undefined),-8%,-2%,-2%,-7%
CC1(C(=O)NS(=O)(=O)c2cccc(C#N)c2)CCN1C(=O)CC1CCCC1 (centres undefined),-13%,·,0%,·
CCCC(=O)Nc1sc(Cc2ccccc2)c(C)c1C(N)=O,5.3µM*,-18%,-17%,?
COc1cccc(NC(=O)CN2CCC(NC(=O)c3ccccc3C)CC2)c1,-3%,·,54%,·
CCCc1c(C(=O)OCC)sc(N)c1C#N,19µM*,?,-14%,-11%
SMILES,PLK1 PBD block,Tb PFK block,BRCA1 expr act,VDR inh
CCCCc1c(O)nc2sc3cc(OC)ccc3n2c1=O,-4%,4%,11µM*,-15%
Cc1cc(C)cc(N(C(=O)CNC(=O)c2ccco2)C(C(=O)NC2CCCC2)c2ccncc2)c1 (centres undefined),30µM*,-1%,-9%,?
COc1ccccc1N1CCN(/N=C/c2ccc([N+](=O)[O-])cc2)CC1,-5%,3%,5µM*,-2%
CC(=O)Nc1ccc(S(=O)(=O)NC(CC(=O)N(C)Cc2ccccc2)C(C)C)cc1 (centres undefined),3.4µM*,-3%,-5%,-14%
CN1CCSc2ccc(C(=O)Nc3cc(F)ccc3F)cc21,?,13%,13µM*,-7%
O=C(/C=C/c1ccccc1)N/C(=C/c1ccccc1)C(=O)Nc1ccc(C(=O)O)cc1,27µM*,0%,-15%,?
CNC(=O)c1cc(Cl)c(OC)c(OC)c1,27µM*,-3%,6%,-32%
CN(C(=O)CSc1ncnc2sccc12)C1CCCCC1,0%,-1%,4µM*,-5%
